From PubChem BioAssay
For some assays here: Potency and affinity values are given separately. Activity calls are given as the source filed them. Unless noted, no rule for the calls is given here. Residues, ends and D or L forms follow the SMILES beside them. *: point of attachment. Octanoyl = CCCCCCCC(=O)*

What was measured:
[1] = antimalarial activity against Dd2 strain (AID 2302;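 active = growth inhibition above 50% at the single 2 µM test dose, taken to imply half-maximal potency below 2 µM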;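 also: 0% = DMSO untreated growth and 100% = chloroquine plus artemisinin killed control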); conditions: P. falciparum Dd2 in RBCs, LDH growth readout, 72 h; at 2 µM; active compounds read high
[2] = HepG2 cytotoxicity, primary screen, cytotoxicity control for P. falciparum antimalarial project, cell-based, ATP luminescence (AID 2303;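 active = inhibition above 50%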;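 also: 0% = DMSO wells and 100% = digitonin-killed cells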); conditions: HepG2 viability, 24-48 h, at 10 µM, active compounds read high
[3] = target: L-lactate dehydrogenase (Plasmodium falciparum (isolate CDC / Honduras)) (UniProt Q27743); experiment: PfLDH activity inhibition – cell lysate, 3D7 strain, counter-screen for P. falciparum growth inhibition project (AID 2304);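 also: 0% = vehicle and 100% = reference inhibitor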; conditions: P. falciparum 3D7 crude extract, LDH APAD/NBT absorbance; at 2 µM; active compounds read high
[4] = inhibition of 3D7 malaria parasite growth – strain 3D7 (AID 2306);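 also: 0% = DMSO wells and 100% = chloroquine plus artemisinin control wells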; conditions: P. falciparum 3D7 erythrocytic growth, LDH absorbance, 72 h; at 2 µM; active compounds read high
[5] = target: Calcium-dependent protein kinase 1 (Plasmodium falciparum (isolate 3D7)) (UniProt P62344); experiment: PfCDPK1 kinase inhibitors, biochemical, TCAMS library (AID 1159585; cut-off not given, nearly all actives have IC50 up to about 0.98 µM;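 also: inhibitors leave more ATP so luminescence rises with inhibition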); conditions: recombinant PfCDPK1, Kinase-Glo ATP depletion luminescence
[6] = target: Plasmodium falciparum protein kinase 6 (PK6, PF3D7_1337100) (UniProt Q8IDW1); experiment: PfPK6 kinase inhibitors, biochemical, TCAMS library (AID 1159586); conditions: recombinant PfPK6, Kinase-Glo ATP depletion luminescence
[7] = target: Protein kinase 7 (PK7), Plasmodium falciparum 3D7 (PF3D7_0213400) (UniProt Q7YTF7); experiment: inhibition of Plasmodium PK7 catalytic activity – biochemical, TCAMS antimalarial set, Kinase-Glo luminescence (AID 1159587); conditions: recombinant PfPK7, Kinase-Glo ATP depletion luminescence
[8] = target: Calcium-dependent protein kinase 4 (Plasmodium falciparum (isolate 3D7)) (UniProt Q8IBS5); experiment: PfCDPK4 kinase inhibitors, biochemical, TCAMS library (AID 1159588; cut-off not given, nearly all actives have IC50 up to about 0.91 µM); conditions: recombinant PfCDPK4, Kinase-Glo ATP depletion luminescence
Chain of Calcium-dependent protein kinase 4 (Plasmodium falciparum (isolate 3D7)) (Q8IBS5 whole entry, looked up): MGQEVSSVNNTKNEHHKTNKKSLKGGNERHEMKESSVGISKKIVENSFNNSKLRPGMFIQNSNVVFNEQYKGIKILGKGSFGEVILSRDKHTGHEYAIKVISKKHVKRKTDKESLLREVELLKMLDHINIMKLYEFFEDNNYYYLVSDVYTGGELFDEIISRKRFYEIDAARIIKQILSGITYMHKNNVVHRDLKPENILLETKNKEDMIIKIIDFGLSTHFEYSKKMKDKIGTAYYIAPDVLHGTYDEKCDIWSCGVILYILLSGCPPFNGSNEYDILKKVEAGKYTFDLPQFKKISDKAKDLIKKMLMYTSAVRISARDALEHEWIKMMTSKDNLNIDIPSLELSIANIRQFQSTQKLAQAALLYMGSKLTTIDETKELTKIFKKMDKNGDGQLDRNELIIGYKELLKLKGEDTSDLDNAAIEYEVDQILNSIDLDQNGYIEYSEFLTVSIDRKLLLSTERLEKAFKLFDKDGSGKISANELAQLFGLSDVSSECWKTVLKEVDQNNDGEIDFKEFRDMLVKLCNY

Chain of Plasmodium falciparum protein kinase 6 (PK6, PF3D7_1337100) (Q8IDW1 1-305): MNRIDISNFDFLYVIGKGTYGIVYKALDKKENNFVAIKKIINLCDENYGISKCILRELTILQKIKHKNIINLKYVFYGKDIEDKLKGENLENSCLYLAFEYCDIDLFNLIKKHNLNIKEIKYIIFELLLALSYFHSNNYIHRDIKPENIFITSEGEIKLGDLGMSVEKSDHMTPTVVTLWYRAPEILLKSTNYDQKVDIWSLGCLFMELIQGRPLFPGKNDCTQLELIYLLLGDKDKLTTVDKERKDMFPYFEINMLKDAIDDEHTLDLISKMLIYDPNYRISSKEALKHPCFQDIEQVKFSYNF
Chain of L-lactate dehydrogenase (Plasmodium falciparum (isolate CDC / Honduras)) (Q27743 whole entry, looked up): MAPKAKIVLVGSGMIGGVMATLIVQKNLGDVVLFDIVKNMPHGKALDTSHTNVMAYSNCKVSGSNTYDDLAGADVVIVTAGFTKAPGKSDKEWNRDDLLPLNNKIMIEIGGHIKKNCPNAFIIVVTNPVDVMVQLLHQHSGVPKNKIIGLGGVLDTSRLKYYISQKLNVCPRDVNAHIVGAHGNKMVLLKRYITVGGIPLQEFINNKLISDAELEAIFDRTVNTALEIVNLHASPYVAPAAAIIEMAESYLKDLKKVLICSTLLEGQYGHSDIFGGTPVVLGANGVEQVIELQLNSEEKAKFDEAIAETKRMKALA
Chain of Calcium-dependent protein kinase 1 (Plasmodium falciparum (isolate 3D7)) (P62344 whole entry, looked up): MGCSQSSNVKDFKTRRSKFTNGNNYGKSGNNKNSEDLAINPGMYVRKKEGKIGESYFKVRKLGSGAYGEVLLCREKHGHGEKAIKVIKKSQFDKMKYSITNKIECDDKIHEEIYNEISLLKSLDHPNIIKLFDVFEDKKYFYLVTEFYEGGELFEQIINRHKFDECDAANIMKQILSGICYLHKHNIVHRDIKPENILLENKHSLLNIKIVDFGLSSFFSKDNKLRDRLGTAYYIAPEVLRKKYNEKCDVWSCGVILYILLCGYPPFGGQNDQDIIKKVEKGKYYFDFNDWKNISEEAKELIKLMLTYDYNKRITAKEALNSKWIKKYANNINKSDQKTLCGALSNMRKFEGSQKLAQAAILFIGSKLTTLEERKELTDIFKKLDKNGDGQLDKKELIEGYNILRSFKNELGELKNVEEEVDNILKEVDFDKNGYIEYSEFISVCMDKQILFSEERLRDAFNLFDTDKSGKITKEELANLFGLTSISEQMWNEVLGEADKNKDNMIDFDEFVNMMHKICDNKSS
Chain of Protein kinase 7 (PK7), Plasmodium falciparum 3D7 (PF3D7_0213400) (Q7YTF7 1-343): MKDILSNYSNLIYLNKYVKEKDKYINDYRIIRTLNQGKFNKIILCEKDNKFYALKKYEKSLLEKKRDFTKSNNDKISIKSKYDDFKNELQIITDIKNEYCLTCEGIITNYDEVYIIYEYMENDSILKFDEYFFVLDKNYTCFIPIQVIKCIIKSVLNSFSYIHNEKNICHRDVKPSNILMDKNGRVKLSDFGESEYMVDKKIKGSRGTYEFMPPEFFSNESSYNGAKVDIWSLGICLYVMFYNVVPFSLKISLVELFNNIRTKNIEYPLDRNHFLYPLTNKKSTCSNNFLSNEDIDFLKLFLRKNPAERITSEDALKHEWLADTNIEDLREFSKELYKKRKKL

CCOc1c(CNCCCNc2nc3ccccc3[nH]2)cc(I)cc1OC
inactive: growth inhibition [1] 4% | inhibition [2] 42% | inhibition [3] 1% | outcome [5] | outcome [6] | outcome [7] | outcome [8]
active: growth inhibition [4] 100%

COc1cc(C(=O)Nc2cccc(-c3cn4cccc(C)c4n3)c2)cc(OC)c1OC
inactive: inhibition [2] -3% | inhibition [3] -1% | outcome [5] | outcome [6] | outcome [7] | outcome [8]
active: growth inhibition [1] 77% | growth inhibition [4] 99%

NC(=O)c1ccccc1OCC(=O)Nc1cccc(-c2ccc(-c3nc4ccccc4[nH]3)cc2)c1
inactive: growth inhibition [1] 46% | inhibition [3] 4% | outcome [5] | outcome [6] | outcome [7] | outcome [8]
active: inhibition [2] 66% | growth inhibition [4] 95%

O=[N+]([O-])c1cccc(CNCC2CCN(CC3CCCCC3)CC2)c1
active: growth inhibition [4] 90%
inactive: growth inhibition [1] 14% | inhibition [2] 11% | inhibition [3] 2% | outcome [5] | outcome [6] | outcome [7] | outcome [8]

CNC(=O)C1Cc2c([nH]c3cc(Cl)ccc23)C2(CCN(CCc3ccccc3)CC2)N1 (stereo not given)
active: growth inhibition [4] 91%
inactive: growth inhibition [1] 3% | inhibition [2] 14% | inhibition [3] 4% | outcome [5] | outcome [6] | outcome [7] | outcome [8]

CCOc1cc(CC)ccc1C1CCN(CCN2CCC(NC(=O)c3ccc(-c4ccc(C(C)=O)cc4)cc3)CC2)CC1
active: growth inhibition [4] 100%
inactive: growth inhibition [1] 8% | inhibition [2] 25% | inhibition [3] -1% | outcome [5] | outcome [6] | outcome [7] | outcome [8]

C[C@H](Cc1ccc(OCCCCCOc2ccc(C[C@@H](C)NC[C@H](O)c3cccc(Cl)c3)cc2)cc1)NC[C@H](O)c1cccc(Cl)c1
inactive: inhibition [3] -1% | outcome [5] | outcome [6] | outcome [7] | outcome [8]
active: growth inhibition [1] 101% | inhibition [2] 99% | growth inhibition [4] 99%

COc1ccc(Cc2c(C)nc3nc(N)nc(N)c3c2C)cc1OC
inactive: growth inhibition [1] -4% | inhibition [3] -1% | outcome [5] | outcome [6] | outcome [7] | outcome [8]
active: inhibition [2] 66% | growth inhibition [4] 93%

COc1ccc(CNC2CCN(C)CC2)cc1-c1ccc(S(=O)(=O)NCCc2ccccn2)cc1
inactive: growth inhibition [1] 17% | inhibition [2] 13% | inhibition [3] -5% | outcome [5] | outcome [6] | outcome [7] | outcome [8]
active: growth inhibition [4] 93%

Cc1cnc(N2CCN(CC3CCN(C)CC3)CC2)nc1Oc1ccc(-n2ccnc2)cc1
inactive: inhibition [2] 9% | inhibition [3] -3% | outcome [5] | outcome [6] | outcome [7] | outcome [8]
active: growth inhibition [1] 66% | growth inhibition [4] 99%

COc1cccc(-c2ccc(O)c(CNCCc3cccc(F)c3)c2)n1
active: growth inhibition [1] 67% | growth inhibition [4] 96%
inactive: inhibition [2] -14% | inhibition [3] 0% | outcome [5] | outcome [6] | outcome [7] | outcome [8]

CN1c2ccc([N+](=O)[O-])cc2C(C)(C)C12C=Cc1cc(Br)cc([N+](=O)[O-])c1O2 (stereo not given)
inactive: inhibition [2] -8% | inhibition [3] 1% | outcome [5] | outcome [6] | outcome [7] | outcome [8]
active: growth inhibition [1] 99% | growth inhibition [4] 101%

Cc1ccc(C(c2nnnn2C2CCCC2)N(Cc2ccco2)Cc2ccccc2Cl)cc1 (stereo not given)
inactive: inhibition [2] 8% | inhibition [3] -2% | outcome [5] | outcome [6] | outcome [7] | outcome [8]
active: growth inhibition [1] 78% | growth inhibition [4] 85%

Cc1[nH]cnc1-c1cccc(NC(=O)c2cc3ccccc3s2)c1
inactive: growth inhibition [1] 48% | inhibition [2] 5% | inhibition [3] -5% | outcome [5] | outcome [6] | outcome [7] | outcome [8]
active: growth inhibition [4] 99%

COc1cc2nc(N3CCC(CNC(=O)c4ccc(-c5cccc(C#N)c5)cc4)CC3)nc(N)c2cc1OC
inactive: inhibition [2] 18% | inhibition [3] 6% | outcome [5] | outcome [6] | outcome [7] | outcome [8]
active: growth inhibition [1] 100% | growth inhibition [4] 100%

O=S(=O)(c1c(Cl)cc(Cl)cc1Cl)N1CCCCC(c2ccc(C(F)(F)F)cc2)=N1
inactive: inhibition [2] 6% | inhibition [3] -5% | outcome [5] | outcome [6] | outcome [7] | outcome [8]
active: growth inhibition [1] 99% | growth inhibition [4] 98%

COc1ccc(CNC2CCN(C)CC2)cc1-c1ccc(S(=O)(=O)NCCc2ccccn2)c(F)c1
inactive: inhibition [2] 3% | inhibition [3] 1% | outcome [5] | outcome [6] | outcome [7] | outcome [8]
active: growth inhibition [1] 55% | growth inhibition [4] 101%

COc1ccccc1CCNc1nc(C)cc(N[C@@H](CC(C)C)C(=O)NCc2cccc(F)c2)n1
active: growth inhibition [1] 79% | growth inhibition [4] 94%
inactive: inhibition [2] 20% | inhibition [3] -3% | outcome [5] | outcome [6] | outcome [7] | outcome [8]

Clc1ccc(-c2cc3c(NCc4ccncc4)nccc3s2)cc1
active: growth inhibition [4] 98%
inactive: growth inhibition [1] 8% | inhibition [2] 26% | inhibition [3] -1% | outcome [5] | outcome [6] | outcome [7] | outcome [8]

CNS(=O)(=O)c1ccc(NC(=O)c2cc(-c3cccnc3)nc3ccc(Br)cc23)cc1
active: growth inhibition [1] 55% | growth inhibition [4] 101%
inactive: inhibition [2] 9% | inhibition [3] 5% | outcome [5] | outcome [6] | outcome [7] | outcome [8]

Cc1cc(CNCCCCCNCc2cccc([N+](=O)[O-])c2)ccc1O
active: growth inhibition [4] 98%
inactive: growth inhibition [1] -2% | inhibition [2] 14% | inhibition [3] 0% | outcome [5] | outcome [6] | outcome [7] | outcome [8]

CCc1ccc(S(=O)(=O)Nc2cccc(CCN3CCC(N4CCCCC4)CC3)c2)cc1
inactive: growth inhibition [1] 20% | inhibition [2] 21% | inhibition [3] -4% | outcome [5] | outcome [6] | outcome [7] | outcome [8]
active: growth inhibition [4] 101%

COc1ccc(OC)c(-c2cccc(-c3cccc(NC(=O)c4ccc([N+](=O)[O-])o4)c3)n2)c1
inactive: inhibition [3] -7% | outcome [5] | outcome [6] | outcome [7] | outcome [8]
active: growth inhibition [1] 97% | inhibition [2] 75% | growth inhibition [4] 98%

CC(C)(C)CCN1CCC(CNC(=O)c2cc(-c3cccc(Cl)c3)cs2)C1 (stereo not given)
active: inhibition [2] 50% | growth inhibition [4] 99%
inactive: growth inhibition [1] 13% | inhibition [3] 3% | outcome [5] | outcome [6] | outcome [7] | outcome [8]

Cc1cc(=O)[nH]c(NC#N)n1
inactive: growth inhibition [1] 3% | inhibition [2] 8% | inhibition [3] 0% | outcome [5] | outcome [6] | outcome [7] | outcome [8]
active: growth inhibition [4] 99%

CN1CCCN(c2ccnc3cc4c(cc23)N(C(=O)c2ccc(C(F)(F)F)cc2)CC4)CC1
inactive: inhibition [2] 10% | inhibition [3] 1% | outcome [5] | outcome [6] | outcome [7] | outcome [8]
active: growth inhibition [1] 63% | growth inhibition [4] 101%

CC(C)N(CCOc1ccc2c(c1)N(C(=O)Nc1ccc(Cl)c(Cl)c1)CC2)C(C)C
active: growth inhibition [4] 101%
inactive: growth inhibition [1] 39% | inhibition [2] 15% | inhibition [3] 3% | outcome [5] | outcome [6] | outcome [7] | outcome [8]

Oc1ccc2c(CNCCc3ccccc3)c(O)ccc2c1CNCCc1ccccc1
active: growth inhibition [1] 100% | growth inhibition [4] 99%
inactive: inhibition [2] 24% | inhibition [3] -8% | outcome [5] | outcome [6] | outcome [7] | outcome [8]

CCCCCCCC(=O)N[C@@H](Cc1ccccc1)C(=O)N[C@H](C(=O)O)C(C)C (Octanoyl-Phe-Val-OH)
active: growth inhibition [4] 89%
inactive: growth inhibition [1] -7% | inhibition [2] -8% | inhibition [3] 2% | outcome [5] | outcome [6] | outcome [7] | outcome [8]

COc1cc2nc(N3CCN(C(=O)c4ccco4)CC3)nc(NCc3ccccc3)c2cc1OC
inactive: inhibition [2] 16% | inhibition [3] -5% | outcome [5] | outcome [6] | outcome [7] | outcome [8]
active: growth inhibition [1] 99% | growth inhibition [4] 101%

COc1cc2nc(N3CCC(CNC(=O)c4ccc(-c5ccc(-c6noc(C)n6)cc5C)cc4)CC3)nc(N)c2cc1OC
inactive: inhibition [3] -4% | outcome [5] | outcome [6] | outcome [7] | outcome [8]
active: growth inhibition [1] 99% | inhibition [2] 99% | growth inhibition [4] 100%

Cc1cc(F)ccc1Nc1nc(N(C)c2ccccc2)c2cc(OCCCN(C)C)ccc2n1
active: growth inhibition [4] 100%
inactive: growth inhibition [1] 49% | inhibition [2] 31% | inhibition [3] 4% | outcome [5] | outcome [6] | outcome [7] | outcome [8]

COc1ccc(S(=O)(=O)NCC2CCCN(CCCCCNC(=O)/C=C/c3ccc(Cl)c(Cl)c3)C2)cc1 (stereo not given)
active: inhibition [2] 53% | growth inhibition [4] 81%
inactive: growth inhibition [1] 1% | inhibition [3] 1% | outcome [5] | outcome [6] | outcome [7] | outcome [8]

CC(C)(C)C1CCC(C(=O)c2ccc3ccccc3c2O)CC1 (stereo not given)
inactive: inhibition [2] -4% | inhibition [3] -1% | outcome [5] | outcome [6] | outcome [7] | outcome [8]
active: growth inhibition [1] 63% | growth inhibition [4] 83%

CO/C(=C\C=C\c1cc2cc(Cl)c(Cl)cc2[nH]1)C(=O)NCCCN1CCN(c2cccc(CCCO)c2)CC1
active: inhibition [2] 66% | growth inhibition [4] 90%
inactive: growth inhibition [1] 36% | inhibition [3] 3% | outcome [5] | outcome [6] | outcome [7] | outcome [8]

CCc1cn2c3c(cc(C(=O)N[C@@H](Cc4ccccc4)[C@H](O)CNC(C)C)cc13)N(C)S(=O)(=O)C2
active: growth inhibition [1] 98% | growth inhibition [4] 98%
inactive: inhibition [2] 16% | inhibition [3] 8% | outcome [5] | outcome [6] | outcome [7] | outcome [8]

CC(C)(C)c1cc(C(=O)N2CCN(c3ccc(C(F)(F)F)cn3)CC2)n(Cc2ccc(F)cc2)n1
inactive: growth inhibition [1] 26% | inhibition [2] 4% | inhibition [3] -1% | outcome [5] | outcome [6] | outcome [7] | outcome [8]
active: growth inhibition [4] 88%

Cc1cccc2[nH]c(-c3ccc(-c4ccc(NC(=O)Nc5ccc(Cl)c(Cl)c5)cc4)s3)nc12
inactive: inhibition [3] 0% | outcome [5] | outcome [6] | outcome [7] | outcome [8]
active: growth inhibition [1] 101% | inhibition [2] 100% | growth inhibition [4] 101%

CC(=O)Oc1ccc(C(=O)Oc2ccccc2C#CC#N)cc1OC(C)=O
active: growth inhibition [1] 61% | growth inhibition [4] 93%
inactive: inhibition [2] 23% | inhibition [3] -1% | outcome [5] | outcome [6] | outcome [7] | outcome [8]

CCNc1cc(C(=O)N[C@@H](Cc2ccccc2)[C@H](O)CNC(C)(C)Cc2cccc(Cl)c2)cc(N2CCCCS2(=O)=O)c1
active: growth inhibition [1] 74% | growth inhibition [4] 97%
inactive: inhibition [2] 17% | inhibition [3] 3% | outcome [5] | outcome [6] | outcome [7] | outcome [8]
